This note sets out measurements from PubChem BioAssay (NCI).

Experiment [1] in a line: NCI Yeast Anticancer Drug Screen. Data for the rad50 strain (AID 155).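 Note: 0% = growth of vehicle-only cultures of the same strain.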 As to conditions: S. cerevisiae rad50 strain growth inhibition; at 50.0 µM; hits give high values. Put shortly:
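Vehicle-treated cultures provide the reference for the growth inhibition reported for compound-exposed, repair-deficient yeast.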

Experiment [2] is described as follows: NCI Yeast Anticancer Drug Screen. Data for the mec2-1 strain (AID 157). As to conditions: S. cerevisiae mec2-1 strain, at 50.0 µM, hits give high values. The method, boiled down: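 Test agents were screened against the mec2-1 yeast strain, with defined DNA repair or cell cycle alteration. Growth was scored as inhibition against vehicle-only controls.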
Experiment [3] in a line: NCI Yeast Anticancer Drug Screen. Data for the sgs1 mgt1 strain (AID 161).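 Note: 0% = growth of cultures given vehicle only.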 To be noted: S. cerevisiae sgs1 mgt1 strain, at 50.0 µM, hits give high values. Put shortly: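 Read-out: growth inhibition vs vehicle controls. Cells: mutant yeast strain deficient in DNA damage repair.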
Experiment [4] can be described thus: NCI Yeast Anticancer Drug Screen. Data for the cln2 rad14 strain (AID 165).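 Note: 0% = growth equal to vehicle treated cultures.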 To be noted: S. cerevisiae cln2 rad14 strain, at 50.0 µM, hits give high values. Put shortly:
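Growth of compound-exposed yeast (cln2 rad14 genotype) measured and expressed as inhibition relative to vehicle.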

Experiment [5] in a line: NCI Yeast Anticancer Drug Screen. Data for the bub3 strain (AID 167). To be noted: S. cerevisiae bub3 mutant strain, at 50.0 µM, hits give high values. Put shortly:
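Mutant yeast screening strain plus compound; vehicle-treated cultures serve as the 0% inhibition reference.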

A short description of experiment [6]: NCI Yeast Anticancer Drug Screen. Data for the mlh1 rad18 strain (AID 175). As to conditions: S. cerevisiae mlh1 rad18 strain growth inhibition; at 50.0 µM; hits give high values. Put shortly:
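In this whole-cell yeast screen, a strain with altered DNA damage repair is challenged with compound, and its growth is measured against matched vehicle-treated controls.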

This is part of a sample that, as a whole, favours compounds with a hit. Of some 79,000 tested, about 15% had one in any assay. A number with no mark means an inactive call. Active and inactive are the calls of the source. Cut-off read from the data, not from the text of the source: active = growth inhibition above about 70%; inactive = the rest.

With `O=[N+]([O-])c1ccc(-c2nnn(C3CC3)c2N2CCCCC2)cc1`, the growth inhibition in experiment [1] is -7.85%; in experiment [2] it was -5.6%; in experiment [3] it was -3.4%; in experiment [4] it was -0.5%; in experiment [5] it was -4.35%; in experiment [6] it was 5.15%.
Consider `O=[N+]([O-])c1ccc(N/N=C2/CC3=C2CCCCCCCCCC3)c([N+](=O)[O-])c1`, for which the growth inhibition in experiment [1] was -6.35%; in experiment [2] it was -4.95%; in experiment [3], 11%; in experiment [4], -14.2%; in experiment [5], -2.15%; in experiment [6], -13.4%.
Take `O=C1CSC(c2ccccc2Br)N1c1nncs1` (stereo not given): the growth inhibition in experiment [1] is -5.05%; in experiment [2], -5.7%; in experiment [3] it was 1.95%; in experiment [4] it was 0.9%; in experiment [5], 13.6%; in experiment [6], 7.75%.
For `COc1ccc2c(=O)c(-c3ccc(OC)c(OC)c3)c(C)oc2c1`, the growth inhibition in experiment [1] was -0.7%; in experiment [2] it was -1.5%; in experiment [3], 13.1%; in experiment [4], 7.5%; in experiment [5] it was -31.4%; in experiment [6], -4.85%.
As to `CC(C)=CCCC(C)(OC1OC(COC2OCC(O)C(O)C2O)C(O)C(O)C1O)C1CCC2(C)C1C(O)CC1C3(C)CCC(OC4OC(CO)C(O)C(O)C4OC4OC(CO)C(O)C(O)C4O)C(C)(C)C3CCC12C` (stereo not given), the growth inhibition is -15.8% in experiment [1]; -26.1% in experiment [2]; -6.05% in experiment [3]; 6.6% in experiment [4]; 4.55% in experiment [5]; 18.4% in experiment [6].
Regarding `CN(C)c1ccc(/C=C/c2ccnc3c(N)cccc23)cc1`, the growth inhibition in experiment [1] was -3.95%; in experiment [2] it was -8.85%; in experiment [3], -14.4%; in experiment [4], -12.8%; in experiment [5], -10.9%; in experiment [6] it was 3.8%.
For the compound `O=C(CC(=O)c1ccccc1)CC(Nc1ccccc1)c1ccccc1` (stereo not given), the growth inhibition is 58% in experiment [1]; 10% in experiment [2]; 46.1% in experiment [3]; -8.5% in experiment [4]; 7.55% in experiment [5]; 45.9% in experiment [6].
As for `Cn1cnc([N+](=O)[O-])c1/N=C/c1ccccc1`, the growth inhibition in experiment [1] is 0.1%; in experiment [2], 2.95%; in experiment [3], -3.95%; in experiment [4], -41.3%; in experiment [5] it was -28.5%; in experiment [6], -6.5%.
As for `Cc1ccc(S(=O)(=O)NC(C)C(=O)O)cc1` (stereo not given), the growth inhibition is -1.5% in experiment [1]; -6.65% in experiment [2]; 4.9% in experiment [3]; 3.2% in experiment [4]; -7.65% in experiment [5]; 4.6% in experiment [6].
For the compound `O=C(Nc1ccc(Cl)cc1Cl)C1C(=O)C(=O)N(c2ccc(Cl)cc2Cl)C1=O` (stereo not given), the growth inhibition in experiment [1] was 10.8%; in experiment [2] it was -10.1%; in experiment [3], -1.35%; in experiment [4], 26%; in experiment [5] it was 0.8%; in experiment [6], 14.4%.
`O=C(O)CCN(CCC(=O)O)S(=O)(=O)c1ccccc1`: the growth inhibition in experiment [1] is -4.55%; in experiment [2] it was -43.4%; in experiment [3], -4.65%; in experiment [4], -103%; in experiment [5], -17.6%; in experiment [6], 22.9%.
Turning to `CC1(C)CC(=O)C2=C(C1)NC(SSC1=C(C#N)C(c3ccc(F)cc3)C3=C(CC(C)(C)CC3=O)N1)=C(C#N)C2c1ccc(F)cc1` (stereo not given), the growth inhibition in experiment [1] was -22.4%; in experiment [2] it was -12.8%; in experiment [3], -12.4%; in experiment [4] it was 55.5%; in experiment [5], -26.2%; in experiment [6], -25.8%.
For `CCCCS(=O)(=O)Cc1ccccc1`, the growth inhibition is 1.75% in experiment [1]; -0.55% in experiment [2]; -1.25% in experiment [3]; -14.1% in experiment [4]; 0.3% in experiment [5]; -17.4% in experiment [6].
Consider `C/C(CCN(C)C)=N\OC(=O)c1ccccc1`, for which the growth inhibition is -12.2% in experiment [1]; -25.9% in experiment [2]; -33.2% in experiment [3]; -6.65% in experiment [4]; -6.95% in experiment [5]; -26.9% in experiment [6].
On to `COc1ccc(-c2cc(-c3ccc(C)cc3)n(C3OC(COC(C)=O)C(OC(C)=O)C(OC(C)=O)C3OC(C)=O)c(=S)c2C#N)cc1` (stereo not given), for which the growth inhibition in experiment [1] was -10.6%; in experiment [2], -11.2%; in experiment [3], -10.3%; in experiment [4], 16.9%; in experiment [5], -2%; in experiment [6] it was 4.4%.
In the case of `NCCC(=O)OC1CCCc2c(O)c3c(c(O)c21)C(=O)c1ccccc1C3=O` (stereo not given), the growth inhibition was 98.8% (active) in experiment [1]; 99.4% (active) in experiment [2]; 99.4% (active) in experiment [3]; 98.9% (active) in experiment [4]; 98.8% (active) in experiment [5]; 99.2% (active) in experiment [6].
For `O=C(NO)/C(CC(=O)c1ccccc1O)=N\O`, the growth inhibition is -5.4% in experiment [1]; -21.6% in experiment [2]; -11.2% in experiment [3]; -2.05% in experiment [4]; -4.15% in experiment [5]; -7.75% in experiment [6].
As to `N#C/C(=C1\N=C(c2ccccc2O)Oc2ccccc21)c1ccc([N+](=O)[O-])cc1`, the growth inhibition in experiment [1] is 6.85%; in experiment [2], -11.9%; in experiment [3], 13.1%; in experiment [4] it was -0.7%; in experiment [5] it was 4.35%; in experiment [6] it was -13.6%.
With `CCc1c(O)c2c(=O)n(C)c(=O)n3c4ccccc4n(c1=O)c23`, the growth inhibition was 40.4% in experiment [1]; 41.4% in experiment [2]; 45.7% in experiment [3]; 26.8% in experiment [4]; 38.9% in experiment [5]; 39.8% in experiment [6].
For `CN(C)c1ccc(NC2COc3ccccc3C2=O)cc1` (stereo not given), the growth inhibition in experiment [1] is -13.1%; in experiment [2], 3.9%; in experiment [3] it was 17.4%; in experiment [4], -17.2%; in experiment [5] it was 67%; in experiment [6], -6.6%.
